Several values for one entry are separate records, joined by “and”; a condition that tells them apart may be missing. Identical values can stand only once. The campaign covered roughly 5,500 compounds. About 2,000 (36%) were called active. Roughly 18% stayed inconclusive and do not appear here. Cut-off read from the data, not from the text of the source: active = normalized growth mostly below about 0.91 (no sharp cut-off); inconclusive = no clear call, values can overlap the other calls; inactive = mostly above about 0.92. The list shows a part of the results.
Experiment: chemical genetic growth profiling, strain panel (AID 1159580);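 note: tested at 20 µM; growth read once vehicle control cultures reached saturation at 30 °C; 1 = growth at the plate median or of vehicle wells; lower values mean less growth of the strain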
Conditions: S. cerevisiae deletion strains, growth OD

Measured: normalized growth

CO[C@@]1(NC(=O)CSCC#N)C(=O)N2C(C(=O)O)=C(CSc3nnnn3C)CSC21 (stereo partly specified)
inactive: locus YAL013W, strain DEP1, hits give low values 1.01 | locus YAL021C, strain ccr4, hits give low values 0.941 | locus YAL026C, strain drs2, hits give low values 0.985 | locus YAL030W, strain snc1, hits give low values 0.988 | locus YBL061C, strain skt5, hits give low values 0.985 | locus YBR009C, strain hhf1, hits give low values 0.988 | locus YBR021W, strain FUR4, hits give low values 1 | locus YBR023C, strain chs3, hits give low values 0.994 | locus YBR171W, strain sec66, hits give low values 0.997 | locus YBR229C, strain ROT2, hits give low values 1.01 | locus YBR231C, strain swc5, hits give low values 0.981 | locus YBR279W, strain paf1, hits give low values 0.981 | locus YCL011C, strain gbp2, hits give low values 0.993 | locus YCL016C, strain dcc1, hits give low values 0.975 | locus YCL029C, strain bik1, hits give low values 1.03 | locus YCL069W, strain vba3, hits give low values 0.986 | locus YCR088W, strain abp1, hits give low values 0.996 | locus YDL005C, strain med2, hits give low values 0.909 | locus YDL035C, strain GPR1, hits give low values 1.02 | locus YDL040C, strain nat1, hits give low values 0.988 | locus YDL074C, strain BRE1, hits give low values 1.03 | locus YDL101C, strain DUN1, hits give low values 1.01 | locus YDL134C, strain PPH21, hits give low values 1.01 | locus YDL185W, strain tfp1, hits give low values 1.03 | locus YDL192W, strain arf1, hits give low values 1.04 | locus YDR001C, strain nth1, hits give low values 1 | locus YDR069C, strain doa4, hits give low values 0.973 | locus YDR101C, strain arx1, hits give low values 1.03 | locus YDR137W, strain rgp1, hits give low values 0.948 | locus YDR150W, strain NUM1, hits give low values 1.01 | locus YDR159W, strain sac3, hits give low values 0.927 | locus YDR162C, strain NBP2, hits give low values 1.04 | locus YDR195W, strain ref2 1 | locus YDR297W, strain sur2, hits give low values 1 | locus YDR318W, strain mcm21, hits give low values 1.03 | locus YDR334W, strain swr1, hits give low values 1 | locus YDR335W, strain msn5, hits give low values 0.99 | locus YDR388W, hits give low values 1.02 | locus YDR392W, strain spt3, hits give low values 0.878 | locus YDR502C, strain sam2, hits give low values 1.03 | locus YEL003W, strain gim4, hits give low values 1 | locus YEL037C, strain rad23, hits give low values 1 | locus YEL061C, strain CIN8 (second series), hits give low values 1.01 | locus YEL061C, strain CIN8, hits give low values 1.01 | locus YER015W, strain faa2, hits give low values 0.982 | locus YER016W, strain bim1, hits give low values 0.968 | locus YER110C, hits give low values 1.04 | locus YER111C, strain swi4, hits give low values 0.982 | locus YER155C, strain BEM2 (second series), hits give low values 0.968 | locus YER155C, strain BEM2, hits give low values 1.01 | locus YER167W, strain BCK2, hits give low values 1.02 | locus YFR010W, strain ubp6, hits give low values 1 | locus YGL078C, strain dbp3, hits give low values 1.03 | locus YGL086W, strain mad1, hits give low values 1.02 | locus YGL167C, strain pmr1, hits give low values 0.984 | locus YGL173C, strain kem1, hits give low values 0.97 | locus YGL227W, strain vid30, hits give low values 1.01 | locus YGL240W, strain doc1, hits give low values 0.959 | locus YGL248W, strain PDE1, hits give low values 1.01 | locus YGL253W, strain hxk2, hits give low values 0.998 | locus YGR078C, strain PAC10, hits give low values 1.01 | locus YGR135W, strain pre9, hits give low values 1.01 | locus YGR229C, strain SMI1, hits give low values 1.02 | locus YGR252W, strain gcn5, hits give low values 1.07 | locus YHR013C, strain ard1, hits give low values 0.964 | locus YHR027C, strain rpn1, hits give low values 0.98 | locus YHR030C, strain SLT2, hits give low values 1.01 and 0.983 | locus YHR079C, strain IRE1 (second series), hits give low values 1.02 | locus YHR079C, strain IRE1, hits give low values 0.986 | locus YHR094C, strain hxt1, hits give low values 1.03 | locus YHR129C, strain ARP1, hits give low values 1.01 | locus YHR142W, strain chs7, hits give low values 1.01 | locus YHR200W, strain rpn10, hits give low values 1.04 | locus YIL066C, strain RNR3, hits give low values 1.03 | locus YIL073C, strain SPO22, hits give low values 1.13 | locus YIL125W, strain kgd1, hits give low values 1.03 | locus YIR030C, strain dcg1, hits give low values 1.03 | locus YJL092W, strain hpr5, hits give low values 1 | locus YJL095W, strain BCK1 (second series), hits give low values 0.979 | locus YJL095W, strain BCK1, hits give low values 1.01 and 0.98 | locus YJL115W, strain asf1, hits give low values 0.984 | locus YJL129C, strain trk1, hits give low values 0.99 | locus YJL134W, strain LCB3, hits give low values 1 | locus YJL154C, strain vps35, hits give low values 1 | locus YJL164C, strain tpk1, hits give low values 0.973 | locus YJL166W, strain qcr8, hits give low values 0.978 | locus YJL168C, strain set2, hits give low values 1.04 | locus YJL187C, strain SWE1 (second series), hits give low values 1.01 | locus YJL187C, strain SWE1, hits give low values 0.985 | locus YJR043C, strain POL32, hits give low values 1.01 | locus YJR066W, strain TOR1, hits give low values 0.942
